This is a sample that favours compounds with a hit; in the whole collection about 7.6% have one here.
ERK AVP inh – inhibitors of vasopressin-stimulated ERK signaling pathway. HEK293-V1b, vasopressin-stimulated pERK AlphaScreen. Potency, µM (titrated, usually from 57.5 µM), inactives show at the top dose activity, negative = inhibition, hits mostly inhibitors. hit rate 0.99% among 72,000; also: % is scaled to controls: 0 for no effect and ±100 for the full control effect; nearly all actives have a fitted effect of over 55% in size
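HEK293 cells stably expressing V1b receptor, seeded overnight in 1% FBS, were treated with compounds for 30 min at 37C, then stimulated 5 min with 25 nM vasopressin; phospho-ERK read by AlphaScreen SureFire after lysis.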
Tau fil binding – binds recombinant human tau filaments | P10636 | recombinant tau filaments, thioflavin S fluorescence, 15 h; filaments grown with octadecylsulfate alongside compound | Potency, µM (doses to about 57.1 µM), inactives show top-dose activity change, negative = inhibition | hit rate 2% among 71,000 | AID 596;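 also: % is scaled to controls: 0 for no effect and ±100 for the full control effect; actives lower thioflavin S fluorescence by blocking filaments or displacing dye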
Target sequence (P10636 whole entry, looked up): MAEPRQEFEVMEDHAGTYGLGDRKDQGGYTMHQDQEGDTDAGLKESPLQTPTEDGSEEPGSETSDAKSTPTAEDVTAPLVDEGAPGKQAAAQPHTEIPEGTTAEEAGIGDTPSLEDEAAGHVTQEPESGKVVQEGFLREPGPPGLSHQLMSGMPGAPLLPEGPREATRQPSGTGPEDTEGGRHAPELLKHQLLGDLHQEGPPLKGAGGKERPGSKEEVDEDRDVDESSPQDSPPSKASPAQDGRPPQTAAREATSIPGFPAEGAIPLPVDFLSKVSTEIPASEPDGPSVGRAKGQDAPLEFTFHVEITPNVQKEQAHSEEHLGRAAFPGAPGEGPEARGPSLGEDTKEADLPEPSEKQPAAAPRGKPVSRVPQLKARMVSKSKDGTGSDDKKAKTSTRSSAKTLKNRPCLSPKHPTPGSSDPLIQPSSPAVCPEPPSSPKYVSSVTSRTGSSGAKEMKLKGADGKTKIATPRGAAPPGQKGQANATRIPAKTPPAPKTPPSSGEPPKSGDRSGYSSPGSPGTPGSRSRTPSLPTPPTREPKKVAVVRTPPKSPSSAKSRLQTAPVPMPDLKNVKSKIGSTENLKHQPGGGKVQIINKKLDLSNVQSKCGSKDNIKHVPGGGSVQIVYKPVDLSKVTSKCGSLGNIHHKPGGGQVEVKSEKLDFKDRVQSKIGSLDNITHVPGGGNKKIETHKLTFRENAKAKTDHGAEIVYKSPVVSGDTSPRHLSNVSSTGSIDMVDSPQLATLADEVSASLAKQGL
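Assay mix: 1 uM His-tagged tau, 30 uM sodium octadecylsulfate, thioflavine S dye in HEPES/NaCl/DTT buffer. Compound is added prior to the inducer. Fluorescence after 15 h at 37 C.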
HEK293 cAMP cs – raises cAMP in parental HEK293 cells, TSHR agonist counter-screen; parental HEK293 CNG cAMP sensor, membrane potential fluorescence; Potency, µM (series often up to 57.1 µM), inactives show at the top dose activation, actives largely listed as activators; hit rate 2.5% among 73,000; AID 938; also: % of control where 0% means no effect; nearly all actives have a fitted effect of over 55% in size
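Parental HEK 293 cells stably expressing a modified CNG channel (no TSHR) report cAMP rise as membrane depolarization. Membrane potential dye with 100 uM RO 20-1724 was loaded for 60 min at room temperature, then compound added for 30 min; fluorescence read at 590 nm.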
TSHR agonist – activates the human thyroid stimulating hormone receptor | HEK293-CNG-TSHR cells (CNG channel as cAMP sensor), membrane potential dye, cAMP | AID 926 | hit rate 0.48% among 73,000 | Potency, µM (doses to about 57.1 µM), inactives show top-dose activation, most hits filed as activators; active = well fitted activation curve with a large enough effect in the main read-out, with a control signal flat, not every such curve was filed as active; inconclusive = small, poorly fitted or top-dose-only effect, or a change in a side signal; inactive = no such curve, though single readings can be large or run the other way; % of control where 0% means no effect;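 also: the control signal comes from parental cells without the receptor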
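HEK 293 cells stably expressing TSHR and a cAMP-gated CNG channel; parental CNG-only cells as counterscreen. Cells preloaded 60 min with membrane potential dye plus 100 uM RO 20-1724, then compound 30 min; fluorescence read at 590 nm.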
CRE Fsk mod – modulators of forskolin-stimulated CRE signaling in CHO cells. CHO CRE-bla reporter (cAMP response element driving beta-lactamase), forskolin EC10, beta-lactamase ratio. Potency, µM (series often up to 38.2 µM), without a hit: at the top dose activity change, negative = inhibition, most hits filed as activators. hit rate 2.5% among 71,000. AID 662; active = well fitted activation curve with a large enough effect in the signal ratio, with a control signal flat, not every such curve was filed as active; inconclusive = small, poorly fitted or top-dose-only effect, or effect the other way, or a change in a side signal; the % refers to the signal ratio; also: % of control where 0% means no effect
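AC50 values, positive or negative, reflect shifts in EC10 NKH 477-induced CRE-bla reporter activity in CHO cells. Incubation lasted 3 h at 37 °C before CCF4 substrate (2 h, room temperature) and ratiometric 460/530 nm reading.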
Active calls of the source: *; ? = inconclusive; / = no result given; [ ] = dose if it differs, or a comment. Unless noted, calls follow the shape of the dose curve; as a rule, active = well fitted curve in the direction sought with a large enough effect; inconclusive = small, poorly fitted or top-dose-only effect, or another doubt; inactive = no such curve, though single readings can be large; an effect the other way counts as inactive or inconclusive. Potency is read from the fitted curve at half-maximal effect.

SMILES	ERK AVP inh	Tau fil binding	HEK293 cAMP cs	TSHR agonist	CRE Fsk mod
COc1ccc(N2CCN(C(=O)CSc3nnc(C)c(=O)[nH]3)CC2)cc1	18%	1%	1.3µM*	?	-11%
COCCn1nnnc1C(c1ccccc1)N1CCN(Cc2ccc3c(c2)OCO3)CC1 (stereo not given)	40µM*	12%	?	?	-13%
Cc1cc(C(=O)COc2cccc(-n3cnnn3)c2)c(C)n1-c1ccccc1	11%	11%	25µM*	?	13%
COC(=O)c1cc(OC)c(OC)c(OC)c1N	-4%	4%	11%	12%	?
c1ncc(CC2CCNCC2)[nH]1	3%	?	0%	6%	?
COc1ccc(C(=O)N2CCC[C@@]3(CCN(Cc4nccs4)C3)C2)cc1	8%	6%	7%	10%	-10%
COc1cccc(Cn2c(=O)c(C)nc3cnc(N4CCOCC4)nc32)c1	-28%	-1%	11%	2%	3.2µM*
Cc1nn(C)c(C)c1N=Cc1c(O)ccc2ccccc12	-24%	?	-7%	-8%	4%
CO[C@@H]1/C=C\O[C@@]2(C)Oc3c(C)c(O)c4c(c3C2=O)C(=N[C@H]2CC[C@H](O)O[C@@H]2C)C=C(NC(=O)/C(C)=C\C(=O)[C@@H]2C[C@@H]2[C@@H](O)[C@H](C)[C@@H](O)[C@H](C)[C@H](OC(C)=O)[C@@H]1C)C4=O	12%[11.5 µM]	24%[11.4 µM]	10%[11.4 µM]	-6%[11.4 µM]	6%[7.6 µM]
O=C(Nc1cccc(F)c1)N1CC2(CCN(C(=O)c3cc(C(F)(F)F)cc(C(F)(F)F)c3)CC2)C1	-16%	-18%	16%	6%	-10%
C[C@@H](CN(C)C)CN1c2ccccc2CCc2ccccc21	1%[25.7 µM]	-23%[25.6 µM]	13%[25.6 µM]	20%[25.6 µM]	-11%[17.1 µM]
COc1cccc(Cn2c(=O)c(-c3cccc(C#N)c3)nc3cnc(N4CCOCC4)nc32)c1	5%	1%	9%	15%	0.5µM*
COc1ccccc1-c1ccc2ncnc(NCc3ccccc3)c2c1	16µM*	62%	?	?	-19%
CNC[C@H](O)[C@H](O)[C@H](O)[C@H](O)CO	-7%[25.7 µM]	-12%[25.6 µM]	-5%[25.6 µM]	-1%[25.6 µM]	-2%[17.1 µM]
CN(Cc1ccco1)c1ncncc1-c1ccc2c(c1)OCO2	?	-6%	18%	25µM*	6%
COCCNC(=O)c1cc(-c2ccc(OC)c(OC)c2)on1	0%	6%	0%	-1%[11.4 µM]	23%
CC(=O)N1CCN(c2ccc(NCc3cccs3)cc2)CC1	-17%	25µM*	-8%	-4%	7%
COc1ccc(-c2cnc(N)nc2-c2ccc(OC)cc2O)cc1	?	?	?	?	-28%
O=C(Nc1ccc(F)cc1)N(Cc1ccco1)Cc1cc2cc3c(cc2[nH]c1=O)OCO3	20µM*	188%	25µM*	?	?
COc1ccc(-c2cc(-c3cccs3)c(C#N)c(SCC(=O)NCc3ccco3)n2)cc1	-4%	215%	15%	-3%	?
O=C(N/N=C1/C[C@@H](O)[C@@H](O)[C@@H]2[C@@H]3C(=O)N(C4CCCCC4)C(=O)[C@H]3CC[C@@H]12)OCc1ccccc1	-4%[11.5 µM]	/	-3%[11.4 µM]	-3%[11.4 µM]	/
Cc1ccccc1Cn1nc(C)c(NC(=O)c2cc3nc(-c4ccco4)cc(C(F)(F)F)n3n2)c1C	-15%	7.9µM*	-7%	8%	2.5µM*
O=C(c1ccccc1)N1CCN(c2ccc(NCc3ccc4c(c3)OCO4)cc2)CC1	20µM*	32µM*	7%	-12%	-12%
CCCOc1ccc(Cn2c(=O)oc3ccc(C)cc32)cc1OC	7%	53%	?	?	26%
Cc1ccc2nc(Nc3ccc4[nH]c(=O)[nH]c4c3)c(-n3nc(C)cc3C)nc2c1	-9%	0.63µM*	-28%	-32%	?
SMILES	ERK AVP inh	Tau fil binding	HEK293 cAMP cs	TSHR agonist	CRE Fsk mod
COc1ccc(OCC(=O)N(C)Cc2ccccc2)cc1	?	5%	5%	0%	1%
O=C(Nc1ccccc1N1CCOCC1)c1ccc(Br)o1	-4%	1%	?	?	?
Cc1ccccc1NC(=O)CSc1nc(Nc2ccccc2)nc(N2CCOCC2)n1	-12%	3%	?	?	-6%
COc1ccc(COn2c(=O)c(C)[n+]([O-])c3ccccc32)cc1OC	?	-6%	5%	8%	10µM*
COC(=O)[C@@]1(Cc2ccccc2)[C@H]2c3cc(C(=O)N4CCCC4)n(CCN4CNCC4=O)c3C[C@H]2CN1C(=O)c1ccccc1	-4%	-1%	8%	9%	-7%
Cc1cc(Nc2ccc(O)cc2)ccc1N	-18%	2µM*	15%	-5%	-8%
CCCC(=O)c1ccc(N2CCN(C(=O)c3ccccc3)CC2)c(F)c1	-29%	61%	32%	/	-12%
COc1ncc2ncc(=O)n(Cc3cccs3)c2n1	-22%	-5%	?	?	3%
CO[C@@H]1COC(=O)CCC[C@@H](C)[C@H](OC)COC(=O)CCC[C@H]1C	-7%[11.5 µM]	/	0%[11.4 µM]	-5%[11.4 µM]	/
COc1ccc2c(C)cc(SCC#N)nc2c1	-27%	39%	32µM*	?	14%
COc1cc2c(cc1OC)C1C(=O)c3c(cc4c(c3O)C=CC(C)(C)O4)OC1CO2 (stereo not given)	-2%	/	/	/	/
CCOc1ccccc1OCC(=O)Nc1ccc(N2CCCCC2)cc1	?	25µM*	5%	14%	15%
Cc1nc(NC2CCCCC2)c2nc(-c3ccccc3)n(CCN(C)C)c2n1	-4%	11%	10µM*	?	?
O=C(Nc1cccc(C(F)(F)F)c1)C1CCCN(c2ncccn2)C1 (stereo not given)	3%	3%	25µM*	?	6%
COc1cc(-c2nc(S(=O)(=O)c3ccc(C)cc3)c(N3CCOCC3)o2)cc(OC)c1OC	-21%	0%	-12%	8%	1µM*
CSc1nc(N)nc(SCCS(=O)(=O)c2ccc(Cl)cc2)c1C#N	38%	10%	7%	8%	?
NC(=O)c1sc2nc(N3CCCCC3)c3c(c2c1N)CCCC3	-22%	8%[11.4 µM]	-3%[11.4 µM]	-15%[11.4 µM]	1.3µM*
O=C(Nc1nc2c(Cl)cccc2s1)c1ccc(Br)o1	25µM*	183%	?	?	-1%
O=c1c(-c2cc(F)cc(F)c2)nc2cnc(N3CCNCC3)nc2n1-c1ccccc1	-29%	4µM*	-8%	-8%	?
Fc1ccc(C(c2nnnn2C2CCCC2)N2CCN(Cc3ccncc3)CC2)cc1 (stereo not given)	0%	-2%	14%	-51%	1%
COc1nc(N)nc2c1ncn2[C@@H]1C[C@H](O)[C@@H](CO)O1	13%[11.5 µM]	-3%[11.4 µM]	1%[11.4 µM]	1%[11.4 µM]	10%[7.6 µM]
CCOC(=O)c1c(NC(=O)c2nn(CC)cc2Br)sc(C)c1C	-12%	21%	11%	8%	3.2µM*
CCOC(=O)c1c(C)oc2cc(Br)c(O)c(Br)c12	-27%	-4%	11%	25µM*	?
Brc1ccccc1-c1nnc(COc2ncnc3c2cnn3-c2ccccc2)o1	32µM*	-2%	25µM*	?	?
C=CCn1c(SCc2nc3ccccc3[nH]2)nnc1-c1ccncc1	-13%	-17%	-4%	2%	?
